# Experimental data as given in PubChem BioAssay AID485364 (National Center for Advancing Translational Sciences (NCATS), 2010).
# The campaign covered roughly 360,000 compounds. About 11,000 (3.1%) were called active. A call without a number means that no potency is given here. Inconclusive results (about 4%) are left out. This is one part of a sample in which actives are shown more often than they occur. Calls come from the whole dose curve; as a rule, active = well fitted inhibition curve with a large enough effect; inconclusive = small, poorly fitted or top-dose-only effect; inactive = no such curve, though single readings can be large or run the other way.
# Target: Schistosoma mansoni thioredoxin glutathione reductase (TGR) (UniProt Q962Y6)
# Test: qHTS Assay for the Inhibitors of Schistosoma Mansoni Peroxiredoxins; note: nearly all actives have a fitted effect of over 60% in size
# Details: purified TGR, DTNB reduction, TNB absorbance 405 nm; series mostly up to 114 µM
# How it was run: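 TGR 20 nM + NADPH 100 uM (dispensed conc.), cpd preinc 15 min RT; start with NADPH (500 uM addition) then DTNB (15 mM addition). Kinetic TNB absorbance, 405 nm filter. Four-parameter Hill fit across titration.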
# Potency is the fitted concentration of half-maximal effect.
row,SMILES,Potency
1,Cn1c(=O)c2c(-c3ccccc3Br)n(Cc3ccccc3)cc2n(C)c1=O,inactive
2,Cc1cccnc1NC(=O)CSc1nnc(COc2ccc(C(C)C)cc2)n1C,inactive
3,O=C(CSc1oc(-c2ccc(F)cc2)nc1S(=O)(=O)c1ccc(Br)cc1)NC1CCCCC1,inactive
4,Cc1ccc(C2CCN(C(=O)c3cnn(-c4ccccc4Cl)c3C3CCN(C(=O)OC(C)(C)C)CC3)C2)cc1 (stereo unspecified),inactive
5,COc1ccc(CCN2C(=O)C3CC=C(C)CC3C2=O)cc1OC (stereo unspecified),inactive
6,COc1ccc(CNC(=O)c2cc3c(=O)[nH]c4ccc(C)cc4c3s2)c(OC)c1,inactive
7,Cc1ccc(-n2ncc3c(=O)[nH]cnc32)c(C)c1,inactive
8,CCOc1ccc(N2C(=O)CC(N(CCc3ccc(OC)c(OC)c3)C(=S)Nc3ccccc3)C2=O)cc1 (stereo unspecified),inactive
9,Cc1cc2c(cc3c(SCc4cccc(Cl)c4)nnc(C)n32)o1,inactive
10,O=C(NCc1ccccc1)C(=O)NCC(c1ccco1)S(=O)(=O)c1ccc(Cl)cc1 (stereo unspecified),50.1 µM (active)
11,COc1ccc(-n2c(SCC(=O)Nc3ccc(Cl)c(C)c3)nc3n[nH]c(C)c3c2=N)cc1,inactive
12,O=C(NCc1ccco1)C1CCCN(S(=O)(=O)c2cccc3nonc23)C1 (stereo unspecified),22.4 µM (active)
13,CC(C)c1ccc(NC(=O)c2ccc3c(O)c(S(=O)(=O)c4ccccc4)c(=O)[nH]c3c2)cc1,inactive
14,Cc1ccc(-c2nc(CS(=O)CC(=O)N3CCN(c4ncccn4)CC3)c(C)o2)cc1 (stereo unspecified),7.08 µM (active)
15,CCOC(=O)Cn1c(=O)n(-c2ccccc2OC)c2nc(-c3cccc(F)c3)nc(C(N)=O)c21,inactive
16,Cc1c(Cl)cccc1NC(=O)N1CCN(C(=O)c2nsc3ccccc23)CC1,inactive
17,COC(=O)c1ccc(CSc2nnc(N)s2)o1,inactive
18,Cc1c(Cl)cccc1NC(=O)NCc1ccc(C)n1C,35.5 µM (active)
19,COc1ccccc1CNC(=O)CCCn1c(=O)c2ccccc2n(CC(=O)Nc2ccc(C)cc2Cl)c1=O,inactive
20,O=[N+]([O-])c1cc(S(=O)(=O)CCCN2CCOCC2)ccc1F,7.08 µM (active)
21,COc1ccc(C)cc1Nc1nc2ccccc2c2nnc(C)n12,inactive
22,COc1cccc(CNC(=O)CCc2nc(-c3ccc(C)cc3)no2)c1,inactive
23,CC(C)CN1CCN(Cc2ccccc2C(F)(F)F)CC1CCO (stereo unspecified),inactive
24,COc1ccc([N+](=O)[O-])cc1NC(=O)COC(=O)/C=C/c1ccco1,inactive
25,CCS(=O)(=O)N1CCc2cc(C(=O)NCc3ccc(C)cc3)ccc21,inactive
26,Cc1ccc(C)c(NC(CC(=O)c2ccccc2)C(=O)OCC(=O)c2cccs2)c1 (stereo unspecified),12.6 µM (active)

row,SMILES,Potency
1,CCOc1ccc(OCC)c(NS(=O)(=O)c2ccc3[nH]c(=O)ccc3c2)c1,inactive
2,CCOC(=O)N1CCN(CC(=O)n2c(C)c(C)c3ccccc32)CC1,inactive
3,Cc1cccc(-c2nc(CS(=O)CC(=O)NC(C)CCc3ccccc3)c(C)o2)c1 (stereo unspecified),15.8 µM (active)
4,O=C(Nc1ncc2c(n1)CC(c1ccco1)CC2=O)c1ccc(Cl)cc1 (stereo unspecified),44.7 µM (active)
5,Cc1ccc(N2CCN(S(=O)(=O)c3ccc(F)cc3)CC2)c(C)c1,inactive
6,Cc1ccc(NC(=O)CN2c3ccccc3S(=O)(=O)c3ccccc32)cc1F,inactive
7,CCOc1ccc(C(=O)N2CCN(CCc3ccccn3)CC2)cc1,inactive
8,Oc1cc2c(cc1CN1CCN(c3ccccc3)CC1)OCO2,1.58 µM (active)
9,COc1ccc2c(c1)c(N1CCCC1=O)c(C(=O)Nc1ccc(OC)c(Cl)c1)n2C,inactive
10,O=C(NCc1cccs1)c1ccc(CS(=O)Cc2ccccc2Cl)o1 (stereo unspecified),inactive
11,CCC1=Nc2cc(C(=O)NCCCN3CCOCC3)ccc2Sc2ccc(Br)cc21,inactive
12,CCOc1ccc(NC(=O)CCc2c(C)nn(-c3ccc(N4CCCC4)nn3)c2C)cc1,inactive
13,O=C(O)c1ccc(Nc2nc(-c3ccccc3)c3cc(Br)ccc3n2)cc1,inactive
14,O=S(=O)(NCCCN1CCOCC1)c1ccc(F)c(Cl)c1,inactive
15,CCOC(=O)CSc1ccccn1,inactive
16,COc1ccc(-c2cc(C(=O)NCc3cc(OC)c(OC)c(OC)c3)[nH]n2)cc1,inactive
17,CCOC(=O)C(=CNc1cccc(C)n1)C(=O)OCC,inactive
18,Cc1cc(OC(C)C(=O)Nc2sc3c(c2C(N)=O)CCCC3)ccc1Cl (stereo unspecified),inactive
19,COc1ccc(C(=O)Nc2ccc(-n3nncc3-c3ccccc3)cc2)cc1OC,inactive
20,Oc1ccc2ccccc2c1C=Nc1ccccc1,12.6 µM (active)
21,COc1cccc(CNC(=O)c2ccc3c(c2)N(Cc2ccc(C(F)(F)F)cc2)C(=O)c2ccccc2S3)c1OC,inactive
22,Cc1cccc2cc(CN(Cc3cccs3)C(=S)NCc3ccco3)c(=O)[nH]c12,inactive
23,CSCCC1NC2(C(=O)Nc3ccc(Cl)cc32)[C@@H]2C(=O)N(C3CCCC3)C(=O)[C@H]12 (stereo partly specified),31.6 µM (active)
24,CC(C)c1ccc(OCC(=O)N(Cc2ccc(N(C)C)cc2)C2CCS(=O)(=O)C2)cc1 (stereo unspecified),inactive
25,O=C(CSc1nc2ccc(Nc3nc(N4CCOCC4)nc(N4CCOCC4)n3)cc2s1)NCc1ccco1,inactive
26,COc1ccccc1C(=O)NN1C(=O)C2C3C=CC(O3)C2C1=O (stereo unspecified),17.8 µM (active)

row,SMILES,Potency
1,O=c1c2cccnc2n(Cc2cccc(F)c2)c(=O)n1Cc1ccccc1Cl,inactive
2,Cc1ccc(Cn2cc(CCC(=O)NCc3ccc(OC(C)C)cc3)c3ccccc32)cc1,inactive
3,Cc1ccc(Cl)cc1N1CCN(C(=O)CN2C(=O)COc3ccc(S(=O)(=O)N4CCOCC4)cc32)CC1,inactive
4,O=C(CSc1nnc(-c2ccco2)o1)NCC(=O)c1ccccc1,44.7 µM (active)
5,O=C(c1ccco1)N1CCN(CCOc2ccccc2)CC1,inactive
6,CCOc1ccc(N(CC)S(=O)(=O)N2CCCC(C(=O)Nc3ccc(C(C)=O)cc3)C2)cc1 (stereo unspecified),inactive
7,COc1cc(/C=N/NC(=S)Nc2cccnc2)cc(OC)c1O,inactive
8,CCc1ccc(NC(=O)CSc2nnc(-c3cnccn3)n2Cc2ccco2)cc1,39.8 µM (active)
9,Cc1ccc(N2C(=O)CC(N3CCSCC3)C2=O)c(C)c1 (stereo unspecified),50.1 µM (active)
10,Cc1cc(C(=O)OCC(=O)Nc2ccccc2Cl)c(C)o1,inactive
11,CCn1c(COc2ccc(OC)cc2)nnc1SCC(=O)Nc1cc(OC)ccc1OC,inactive
12,Cc1cccc(CC(=O)N2CC(=O)Nc3ccc(F)cc3C2c2ccccc2)c1 (stereo unspecified),inactive
13,Cc1nc2ccn(Cc3cccs3)c(=O)c2cc1C(=O)NCc1ccc(Cl)cc1,inactive
14,COc1ccc(C)cc1NC(=O)CN1c2cccc3cccc(c23)S1(=O)=O,inactive
15,CN(Cc1ccccc1)C(=O)c1cn(C)c2ccc(S(=O)(=O)N3CCCCC3)cc2c1=O,inactive
16,NC(=O)C1CCN(C(=O)c2cccc(NC(=O)c3nsc4ccccc34)c2)CC1,inactive
17,COc1ccccc1-c1cc2nc(C)c(CCC(=O)NC3CCCCC3)c(C)n2n1,inactive
18,Cc1cccc(N2CCN(C(=O)c3ccc(Nc4nc5ccccc5n5nnnc45)cc3)CC2)c1C,inactive
19,O=C(Cc1ccccc1)Nc1cccc(C(=O)N/N=C/c2ccco2)c1,inactive
20,O=C(CSCc1cnn(-c2ccccc2)c1-n1cccc1)NCc1ccccc1Br,inactive
21,O=C(Nc1cccc(-c2nc3ccccc3o2)c1)c1cccc(Br)c1,inactive
22,CCOc1ccc(CNC(=O)c2cc(=O)[nH]c3ccc(S(=O)(=O)N4CCCCC4)cc23)cc1,inactive
23,Cc1cccc(-n2ccnc2SCC(=O)Nc2cc(C(F)(F)F)ccc2Cl)c1,inactive
24,COc1ccc(C(=O)c2oc3ccccc3c2NC(=O)COc2cccc(C)c2)cc1,inactive
25,CC(C)CCN1CCN(Cc2ccc(C(F)(F)F)cc2)CC1CCO (stereo unspecified),inactive
26,CCOC(=O)c1ccccc1NC(=O)CCc1c(C)nc2c(c1C)c(=O)n(C)c(=O)n2C,inactive

row,SMILES,Potency
1,COc1ccc(C)cc1N(C)C(=O)c1c(C)oc2ncnc(N3CCOCC3)c12,inactive
2,CC(=O)Nc1ccc(S(=O)(=O)NC2(C(F)(F)F)C(=O)NC(C)=C2C#N)cc1 (stereo unspecified),39.8 µM (active)
3,Cc1ccccc1CN1C(=O)c2ccccc2Sc2ccc(C(=O)NCCCN3CCOCC3)cc21,inactive
4,CCN(CC)c1ccc(NS(=O)(=O)c2cc(-c3cc(C)no3)ccc2C)c(C)c1,inactive
5,CCOc1ccc(Nc2nc3c(S(=O)(=O)c4cccc(Cl)c4)nnn3c3ccsc23)cc1,inactive
6,CC1(C)N=C(SCc2ccccc2Cl)c2ccccc2N1,inactive
7,CC1=C(C(=O)Nc2ccccc2Cl)C(c2cccs2)n2ncnc2N1 (stereo unspecified),inactive
8,Cc1ccc(C(=O)N2CC(=O)Nc3ccccc32)o1,inactive
9,O=C(CCN1CCCCC1)N=Nc1c(O)[nH]c2ccccc12,11.2 µM (active)
10,CCCNc1ncnc2c1c(-c1ccccc1)cn2-c1ccc(OCC)cc1,inactive
11,CCCN(CCC)CCCNC(=O)Cn1cc2c(n1)-c1c(oc(C(=O)N3CCCC3)c1C)CC2,inactive
12,CC1=NC2(CCCc3c2no[n+]3[O-])N(O)C1(C)C (stereo unspecified),44.7 µM (active)
13,COC(=O)c1cc2occc2n1Cc1nc(-c2ccc(C)cc2)oc1C,inactive
14,N#C/C(=C\c1ccccc1F)c1nc2ccccc2c(=O)[nH]1,inactive
15,Cc1cn(C)c(CC(=O)NCc2ccccc2)c1C(=O)O,inactive
16,O=C(Nc1ccc(CN2CCOCC2)cc1)c1cc(Cl)ccc1Cl,inactive
17,Cc1oc2ncn(CC(C)C)c(=O)c2c1C(=O)N1CCN(c2ccccc2F)CC1,inactive
18,CC(=O)NCC(O)c1ccc([N+](=O)[O-])cc1 (stereo unspecified),inactive
19,Cc1oc2cc(Br)c(O)c(Br)c2c1C(=O)c1ccccc1,15.8 µM (active)
20,CC(/C=N/NC(=O)c1cc(-c2ccc3ccccc3c2)n[nH]1)=C\c1ccco1,inactive
21,COC(=O)[C@@]12CCCN1[C@H](c1ccc(-c3ccc(F)cc3)c(OC)c1)[C@H]1C(=O)N(C)C(=O)[C@H]12,inactive
22,COc1ccc(C2CC(c3cccs3)=NN2c2nc(C)c(C(C)=O)s2)cc1OC (stereo unspecified),inactive
23,Cc1noc(/C=C/c2ccco2)c1S(=O)(=O)N1CCC(C(=O)N2CCc3ccccc32)CC1,44.7 µM (active)
